Source: the supplement of paper PMC11732987, “Enantioselective OTUD7B fragment discovery through chemoproteomics screening and high-throughput optimisation” (Communications Chemistry, 2025)

Experiments:
Assay in all cases: log2 ratio of Biotin-Ahx-Ub-VS probe labelling (fragment/DMSO); higher = less target engagement (more negative = stronger competition), active = hit call of the paper (q ≤ 0.05, log2 ratio ≤ -1)
Details in all cases: compound concentration: 200 uM; treatment time: 3 h
USP42 = target: T1, USP42 (UniProt Q9H9J4)
T1 sequence (whole entry): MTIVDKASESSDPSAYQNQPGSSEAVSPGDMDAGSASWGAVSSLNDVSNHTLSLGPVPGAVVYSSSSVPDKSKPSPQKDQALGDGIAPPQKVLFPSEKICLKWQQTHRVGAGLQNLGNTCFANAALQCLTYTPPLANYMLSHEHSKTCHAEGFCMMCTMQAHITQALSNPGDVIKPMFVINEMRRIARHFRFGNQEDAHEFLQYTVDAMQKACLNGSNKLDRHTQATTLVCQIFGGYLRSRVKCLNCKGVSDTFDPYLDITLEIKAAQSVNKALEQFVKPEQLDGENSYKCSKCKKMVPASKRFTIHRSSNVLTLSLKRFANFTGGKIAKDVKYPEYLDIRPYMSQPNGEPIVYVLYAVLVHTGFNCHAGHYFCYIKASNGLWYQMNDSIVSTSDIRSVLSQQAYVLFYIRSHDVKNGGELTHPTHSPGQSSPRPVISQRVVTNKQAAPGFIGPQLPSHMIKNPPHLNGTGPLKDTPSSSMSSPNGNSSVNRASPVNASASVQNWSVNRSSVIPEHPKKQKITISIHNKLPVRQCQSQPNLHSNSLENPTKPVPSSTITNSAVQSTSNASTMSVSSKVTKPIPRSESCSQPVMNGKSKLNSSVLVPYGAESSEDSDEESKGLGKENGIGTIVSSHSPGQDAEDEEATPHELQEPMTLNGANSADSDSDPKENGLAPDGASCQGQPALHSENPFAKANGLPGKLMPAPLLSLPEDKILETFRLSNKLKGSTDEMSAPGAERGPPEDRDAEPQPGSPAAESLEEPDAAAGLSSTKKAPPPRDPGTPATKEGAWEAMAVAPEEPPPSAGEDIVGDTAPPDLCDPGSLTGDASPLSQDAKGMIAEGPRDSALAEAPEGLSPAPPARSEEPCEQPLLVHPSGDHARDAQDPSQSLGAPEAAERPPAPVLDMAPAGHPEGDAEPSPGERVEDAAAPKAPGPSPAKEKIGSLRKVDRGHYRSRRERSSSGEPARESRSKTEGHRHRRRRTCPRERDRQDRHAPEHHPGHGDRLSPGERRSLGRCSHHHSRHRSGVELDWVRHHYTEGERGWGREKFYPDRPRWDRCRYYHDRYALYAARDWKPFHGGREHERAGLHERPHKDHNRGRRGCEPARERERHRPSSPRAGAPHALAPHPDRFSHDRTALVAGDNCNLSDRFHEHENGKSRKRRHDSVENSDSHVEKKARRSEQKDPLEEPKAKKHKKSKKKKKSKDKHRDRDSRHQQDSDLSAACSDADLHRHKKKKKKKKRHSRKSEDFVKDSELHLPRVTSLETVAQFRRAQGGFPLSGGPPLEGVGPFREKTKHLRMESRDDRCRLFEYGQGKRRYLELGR
How it was run: (§1)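 HEK293T lysate in Tris/CHAPS/IGEPAL buffer with protease inhibitors (495 µg per sample) was given fragment at 200 µM or vehicle for 3 h, in triplicate. It then received Biotin-Ahx-Ub-VS at 0.5 µM final for 1 h. Labelled DUBs were NeutrAvidin-enriched, digested with LysC and trypsin, and run by diaPASEF LC-MS/MS. Values are average log2 fragment/vehicle ratios by unpaired t-test on global-median-normalised Spectronaut quantities of proteins with ≥2 unique peptides.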

USP46 = USP46 (UniProt P62068)
How it was run: as §1

USP47 = target: T2, USP47 (UniProt Q96K76)
T2 sequence (whole entry): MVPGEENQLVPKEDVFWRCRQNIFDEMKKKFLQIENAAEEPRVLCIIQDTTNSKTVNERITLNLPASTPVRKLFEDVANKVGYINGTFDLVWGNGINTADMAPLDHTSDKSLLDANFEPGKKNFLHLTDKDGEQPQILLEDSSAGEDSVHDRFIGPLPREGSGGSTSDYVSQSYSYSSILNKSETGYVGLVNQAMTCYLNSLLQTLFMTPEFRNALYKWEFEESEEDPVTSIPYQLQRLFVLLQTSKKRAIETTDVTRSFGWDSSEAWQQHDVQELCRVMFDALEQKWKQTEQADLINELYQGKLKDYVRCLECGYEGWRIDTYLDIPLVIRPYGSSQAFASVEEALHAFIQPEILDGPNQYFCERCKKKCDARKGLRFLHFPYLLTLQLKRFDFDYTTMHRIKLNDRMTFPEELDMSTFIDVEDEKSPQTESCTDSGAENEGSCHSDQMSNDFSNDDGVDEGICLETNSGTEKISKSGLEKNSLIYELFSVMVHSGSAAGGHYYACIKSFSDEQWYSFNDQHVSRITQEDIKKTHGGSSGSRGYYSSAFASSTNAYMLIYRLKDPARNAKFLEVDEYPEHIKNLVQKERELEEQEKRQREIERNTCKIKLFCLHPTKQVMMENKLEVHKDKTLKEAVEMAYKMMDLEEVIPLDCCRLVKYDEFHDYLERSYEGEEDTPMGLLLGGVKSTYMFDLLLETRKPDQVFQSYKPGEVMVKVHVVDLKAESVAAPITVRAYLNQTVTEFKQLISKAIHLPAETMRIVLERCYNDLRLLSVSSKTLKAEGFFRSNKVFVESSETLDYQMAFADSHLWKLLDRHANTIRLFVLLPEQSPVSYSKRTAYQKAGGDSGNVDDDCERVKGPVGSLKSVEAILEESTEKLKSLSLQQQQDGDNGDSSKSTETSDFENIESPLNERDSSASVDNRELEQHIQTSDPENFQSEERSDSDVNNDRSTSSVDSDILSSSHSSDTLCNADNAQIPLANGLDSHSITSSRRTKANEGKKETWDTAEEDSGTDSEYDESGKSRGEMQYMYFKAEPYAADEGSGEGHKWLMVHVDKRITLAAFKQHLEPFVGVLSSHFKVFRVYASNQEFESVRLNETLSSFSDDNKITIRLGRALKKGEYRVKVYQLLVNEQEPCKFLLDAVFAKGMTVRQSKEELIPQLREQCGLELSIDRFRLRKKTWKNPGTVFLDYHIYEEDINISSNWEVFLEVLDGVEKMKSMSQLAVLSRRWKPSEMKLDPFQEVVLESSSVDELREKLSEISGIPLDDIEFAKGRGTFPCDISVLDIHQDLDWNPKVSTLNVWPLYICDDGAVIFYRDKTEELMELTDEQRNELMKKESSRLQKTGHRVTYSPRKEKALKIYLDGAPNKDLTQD
How it was run: as §1

USP48 = target: T3, USP48 (UniProt Q86UV5)
T3 sequence (whole entry): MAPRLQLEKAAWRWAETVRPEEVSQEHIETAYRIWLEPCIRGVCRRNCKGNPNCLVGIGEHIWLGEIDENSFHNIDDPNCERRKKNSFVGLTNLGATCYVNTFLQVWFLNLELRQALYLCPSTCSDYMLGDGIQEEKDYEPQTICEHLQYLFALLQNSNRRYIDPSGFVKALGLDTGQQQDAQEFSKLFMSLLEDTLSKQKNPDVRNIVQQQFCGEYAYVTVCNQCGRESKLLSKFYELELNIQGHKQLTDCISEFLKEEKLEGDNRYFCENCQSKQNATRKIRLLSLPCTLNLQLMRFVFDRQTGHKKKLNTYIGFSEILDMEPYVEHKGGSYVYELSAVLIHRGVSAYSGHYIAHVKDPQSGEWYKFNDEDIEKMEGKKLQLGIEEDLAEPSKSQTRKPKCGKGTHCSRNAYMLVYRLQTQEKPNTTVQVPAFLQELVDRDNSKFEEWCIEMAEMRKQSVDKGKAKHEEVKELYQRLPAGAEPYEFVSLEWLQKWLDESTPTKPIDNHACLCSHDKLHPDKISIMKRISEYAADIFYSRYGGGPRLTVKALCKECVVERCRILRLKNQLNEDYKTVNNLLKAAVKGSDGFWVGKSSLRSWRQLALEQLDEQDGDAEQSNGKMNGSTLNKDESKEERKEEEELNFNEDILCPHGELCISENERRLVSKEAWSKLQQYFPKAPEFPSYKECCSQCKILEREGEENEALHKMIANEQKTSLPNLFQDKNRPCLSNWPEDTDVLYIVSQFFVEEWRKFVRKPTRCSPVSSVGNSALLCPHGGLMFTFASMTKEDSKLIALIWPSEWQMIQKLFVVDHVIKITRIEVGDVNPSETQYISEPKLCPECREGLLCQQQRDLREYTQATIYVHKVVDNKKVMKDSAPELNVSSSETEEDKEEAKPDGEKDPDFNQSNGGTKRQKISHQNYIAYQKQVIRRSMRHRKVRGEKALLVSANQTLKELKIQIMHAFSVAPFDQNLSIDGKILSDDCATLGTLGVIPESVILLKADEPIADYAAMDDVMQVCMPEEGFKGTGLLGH
How it was run: as §1

USP5 = target: T4, USP5 (UniProt P45974)
T4 sequence (whole entry): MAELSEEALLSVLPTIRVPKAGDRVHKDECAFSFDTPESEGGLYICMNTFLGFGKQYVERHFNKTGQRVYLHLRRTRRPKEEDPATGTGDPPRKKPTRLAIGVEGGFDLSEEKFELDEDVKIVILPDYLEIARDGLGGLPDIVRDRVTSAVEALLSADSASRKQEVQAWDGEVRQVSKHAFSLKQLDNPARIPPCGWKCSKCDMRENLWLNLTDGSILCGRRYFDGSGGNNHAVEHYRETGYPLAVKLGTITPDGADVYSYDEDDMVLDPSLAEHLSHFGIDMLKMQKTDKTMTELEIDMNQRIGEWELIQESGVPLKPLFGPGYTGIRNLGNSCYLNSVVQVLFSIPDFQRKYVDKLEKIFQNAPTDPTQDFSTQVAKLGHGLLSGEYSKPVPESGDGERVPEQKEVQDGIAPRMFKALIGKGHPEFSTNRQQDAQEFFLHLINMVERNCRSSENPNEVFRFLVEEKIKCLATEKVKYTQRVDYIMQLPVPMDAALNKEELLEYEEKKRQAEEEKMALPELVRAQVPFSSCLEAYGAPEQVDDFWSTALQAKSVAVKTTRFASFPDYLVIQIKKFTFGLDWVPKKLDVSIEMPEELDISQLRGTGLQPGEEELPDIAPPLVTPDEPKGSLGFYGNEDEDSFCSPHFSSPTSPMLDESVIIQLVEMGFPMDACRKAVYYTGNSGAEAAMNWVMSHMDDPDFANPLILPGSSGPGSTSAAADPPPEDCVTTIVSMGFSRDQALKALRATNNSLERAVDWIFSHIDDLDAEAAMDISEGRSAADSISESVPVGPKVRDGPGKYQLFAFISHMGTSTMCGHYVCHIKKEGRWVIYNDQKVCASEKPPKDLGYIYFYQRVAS
How it was run: as §1

USP54 = USP54 (UniProt Q70EL1)
How it was run: as §1

USP7 = USP7 (UniProt Q93009)
How it was run: as §1

USP8 = target: T5, USP8 (UniProt P40818)
T5 sequence (whole entry): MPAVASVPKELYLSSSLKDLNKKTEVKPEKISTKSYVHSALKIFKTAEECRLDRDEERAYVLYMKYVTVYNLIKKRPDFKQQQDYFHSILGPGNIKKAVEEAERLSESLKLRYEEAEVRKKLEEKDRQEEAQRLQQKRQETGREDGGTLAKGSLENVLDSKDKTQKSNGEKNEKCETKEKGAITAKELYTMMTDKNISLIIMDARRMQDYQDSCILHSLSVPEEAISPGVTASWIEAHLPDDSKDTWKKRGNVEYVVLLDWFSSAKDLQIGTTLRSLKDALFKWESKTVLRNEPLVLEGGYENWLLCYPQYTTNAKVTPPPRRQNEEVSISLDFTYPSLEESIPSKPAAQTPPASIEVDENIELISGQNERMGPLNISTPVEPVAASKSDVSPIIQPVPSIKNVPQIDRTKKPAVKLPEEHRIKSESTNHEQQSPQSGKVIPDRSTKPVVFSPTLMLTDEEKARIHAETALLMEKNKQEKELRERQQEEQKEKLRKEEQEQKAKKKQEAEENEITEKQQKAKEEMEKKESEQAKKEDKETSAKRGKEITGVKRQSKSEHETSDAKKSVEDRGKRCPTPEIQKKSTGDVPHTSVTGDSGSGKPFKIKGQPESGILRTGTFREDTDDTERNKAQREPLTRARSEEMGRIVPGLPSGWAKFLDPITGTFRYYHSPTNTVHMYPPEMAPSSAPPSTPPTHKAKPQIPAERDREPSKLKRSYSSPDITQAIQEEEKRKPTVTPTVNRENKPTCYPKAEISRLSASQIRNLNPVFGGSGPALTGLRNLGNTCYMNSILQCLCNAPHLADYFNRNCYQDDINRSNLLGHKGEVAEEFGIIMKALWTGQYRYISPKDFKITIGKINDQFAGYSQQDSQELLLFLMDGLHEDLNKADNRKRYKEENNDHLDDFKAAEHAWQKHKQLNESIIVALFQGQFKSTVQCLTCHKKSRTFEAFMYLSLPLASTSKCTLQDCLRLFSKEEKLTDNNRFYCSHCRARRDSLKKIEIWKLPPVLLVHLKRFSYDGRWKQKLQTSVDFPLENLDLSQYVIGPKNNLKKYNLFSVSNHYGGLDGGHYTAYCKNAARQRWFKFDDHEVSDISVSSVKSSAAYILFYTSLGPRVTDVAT
How it was run: as §1

USP9X = USP9X (UniProt Q93008)
How it was run: as §1

UniProt O00487 = target: UniProt O00487
How it was run: as §1

Measured: log2 ratio of Biotin-Ahx-Ub-VS probe labelling

Sequence of USP9X (Q93008 whole entry): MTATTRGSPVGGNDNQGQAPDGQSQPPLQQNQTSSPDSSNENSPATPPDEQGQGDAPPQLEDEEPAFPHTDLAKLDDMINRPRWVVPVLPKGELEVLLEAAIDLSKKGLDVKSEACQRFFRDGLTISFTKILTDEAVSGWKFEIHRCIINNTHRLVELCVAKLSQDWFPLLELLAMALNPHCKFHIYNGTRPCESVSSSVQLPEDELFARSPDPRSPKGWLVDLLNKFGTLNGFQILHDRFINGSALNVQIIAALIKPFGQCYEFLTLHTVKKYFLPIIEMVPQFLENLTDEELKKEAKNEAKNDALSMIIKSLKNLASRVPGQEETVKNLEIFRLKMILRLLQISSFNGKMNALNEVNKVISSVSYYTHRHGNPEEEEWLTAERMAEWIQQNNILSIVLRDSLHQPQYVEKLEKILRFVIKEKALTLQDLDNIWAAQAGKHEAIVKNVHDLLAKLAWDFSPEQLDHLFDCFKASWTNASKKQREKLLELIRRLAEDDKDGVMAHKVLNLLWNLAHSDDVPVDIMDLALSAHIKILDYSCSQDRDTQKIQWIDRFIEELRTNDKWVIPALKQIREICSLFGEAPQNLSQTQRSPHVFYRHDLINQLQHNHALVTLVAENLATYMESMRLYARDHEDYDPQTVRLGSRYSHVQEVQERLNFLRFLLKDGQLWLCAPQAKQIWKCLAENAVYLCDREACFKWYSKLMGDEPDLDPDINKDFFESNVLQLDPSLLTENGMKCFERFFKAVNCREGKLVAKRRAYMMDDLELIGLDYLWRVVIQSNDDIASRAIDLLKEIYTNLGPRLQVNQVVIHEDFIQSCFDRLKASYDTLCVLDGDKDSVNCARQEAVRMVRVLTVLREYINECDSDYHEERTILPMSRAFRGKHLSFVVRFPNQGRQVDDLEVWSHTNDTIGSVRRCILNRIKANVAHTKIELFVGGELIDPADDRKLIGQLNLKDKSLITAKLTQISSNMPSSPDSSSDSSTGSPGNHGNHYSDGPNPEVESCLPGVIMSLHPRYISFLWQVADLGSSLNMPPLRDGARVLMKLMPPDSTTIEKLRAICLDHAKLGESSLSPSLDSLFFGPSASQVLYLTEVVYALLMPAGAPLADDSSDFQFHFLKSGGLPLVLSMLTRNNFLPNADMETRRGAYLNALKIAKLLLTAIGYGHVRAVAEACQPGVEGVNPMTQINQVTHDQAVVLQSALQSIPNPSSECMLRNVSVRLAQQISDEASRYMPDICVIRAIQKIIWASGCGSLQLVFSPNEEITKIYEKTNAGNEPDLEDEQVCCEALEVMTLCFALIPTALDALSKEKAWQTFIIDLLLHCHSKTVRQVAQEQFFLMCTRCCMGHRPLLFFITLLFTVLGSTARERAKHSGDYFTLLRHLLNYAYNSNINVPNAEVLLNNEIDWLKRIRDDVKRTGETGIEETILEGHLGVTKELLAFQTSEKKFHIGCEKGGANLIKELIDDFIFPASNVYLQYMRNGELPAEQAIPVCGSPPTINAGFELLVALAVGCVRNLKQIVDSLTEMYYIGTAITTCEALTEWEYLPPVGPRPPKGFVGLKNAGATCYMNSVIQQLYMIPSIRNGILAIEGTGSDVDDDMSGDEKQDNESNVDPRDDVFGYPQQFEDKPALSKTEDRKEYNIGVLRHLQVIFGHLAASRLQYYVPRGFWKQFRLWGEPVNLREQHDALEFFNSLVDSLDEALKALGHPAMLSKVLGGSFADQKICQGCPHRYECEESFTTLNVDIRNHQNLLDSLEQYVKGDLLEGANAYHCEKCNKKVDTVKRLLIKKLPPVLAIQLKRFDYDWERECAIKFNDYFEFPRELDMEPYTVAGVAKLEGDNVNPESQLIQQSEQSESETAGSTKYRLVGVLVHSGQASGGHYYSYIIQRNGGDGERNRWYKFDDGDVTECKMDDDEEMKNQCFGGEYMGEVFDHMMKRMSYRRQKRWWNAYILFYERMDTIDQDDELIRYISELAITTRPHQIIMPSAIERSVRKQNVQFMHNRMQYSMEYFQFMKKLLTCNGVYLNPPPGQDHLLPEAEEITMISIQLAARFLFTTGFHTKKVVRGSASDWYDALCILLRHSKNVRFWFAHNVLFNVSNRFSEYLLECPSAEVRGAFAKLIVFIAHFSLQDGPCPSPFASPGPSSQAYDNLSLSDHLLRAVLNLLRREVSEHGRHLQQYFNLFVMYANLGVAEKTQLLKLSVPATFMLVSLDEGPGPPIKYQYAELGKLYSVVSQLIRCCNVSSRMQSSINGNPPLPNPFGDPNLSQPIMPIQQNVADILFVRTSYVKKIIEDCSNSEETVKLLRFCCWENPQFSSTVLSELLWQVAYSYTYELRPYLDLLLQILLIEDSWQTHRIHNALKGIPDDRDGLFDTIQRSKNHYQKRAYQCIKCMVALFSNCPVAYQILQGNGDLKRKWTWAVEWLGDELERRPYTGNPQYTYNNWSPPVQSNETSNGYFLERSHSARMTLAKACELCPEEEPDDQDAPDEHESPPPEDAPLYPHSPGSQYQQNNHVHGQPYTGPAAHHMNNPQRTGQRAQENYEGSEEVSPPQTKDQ
Sequence of USP54 (Q70EL1 whole entry): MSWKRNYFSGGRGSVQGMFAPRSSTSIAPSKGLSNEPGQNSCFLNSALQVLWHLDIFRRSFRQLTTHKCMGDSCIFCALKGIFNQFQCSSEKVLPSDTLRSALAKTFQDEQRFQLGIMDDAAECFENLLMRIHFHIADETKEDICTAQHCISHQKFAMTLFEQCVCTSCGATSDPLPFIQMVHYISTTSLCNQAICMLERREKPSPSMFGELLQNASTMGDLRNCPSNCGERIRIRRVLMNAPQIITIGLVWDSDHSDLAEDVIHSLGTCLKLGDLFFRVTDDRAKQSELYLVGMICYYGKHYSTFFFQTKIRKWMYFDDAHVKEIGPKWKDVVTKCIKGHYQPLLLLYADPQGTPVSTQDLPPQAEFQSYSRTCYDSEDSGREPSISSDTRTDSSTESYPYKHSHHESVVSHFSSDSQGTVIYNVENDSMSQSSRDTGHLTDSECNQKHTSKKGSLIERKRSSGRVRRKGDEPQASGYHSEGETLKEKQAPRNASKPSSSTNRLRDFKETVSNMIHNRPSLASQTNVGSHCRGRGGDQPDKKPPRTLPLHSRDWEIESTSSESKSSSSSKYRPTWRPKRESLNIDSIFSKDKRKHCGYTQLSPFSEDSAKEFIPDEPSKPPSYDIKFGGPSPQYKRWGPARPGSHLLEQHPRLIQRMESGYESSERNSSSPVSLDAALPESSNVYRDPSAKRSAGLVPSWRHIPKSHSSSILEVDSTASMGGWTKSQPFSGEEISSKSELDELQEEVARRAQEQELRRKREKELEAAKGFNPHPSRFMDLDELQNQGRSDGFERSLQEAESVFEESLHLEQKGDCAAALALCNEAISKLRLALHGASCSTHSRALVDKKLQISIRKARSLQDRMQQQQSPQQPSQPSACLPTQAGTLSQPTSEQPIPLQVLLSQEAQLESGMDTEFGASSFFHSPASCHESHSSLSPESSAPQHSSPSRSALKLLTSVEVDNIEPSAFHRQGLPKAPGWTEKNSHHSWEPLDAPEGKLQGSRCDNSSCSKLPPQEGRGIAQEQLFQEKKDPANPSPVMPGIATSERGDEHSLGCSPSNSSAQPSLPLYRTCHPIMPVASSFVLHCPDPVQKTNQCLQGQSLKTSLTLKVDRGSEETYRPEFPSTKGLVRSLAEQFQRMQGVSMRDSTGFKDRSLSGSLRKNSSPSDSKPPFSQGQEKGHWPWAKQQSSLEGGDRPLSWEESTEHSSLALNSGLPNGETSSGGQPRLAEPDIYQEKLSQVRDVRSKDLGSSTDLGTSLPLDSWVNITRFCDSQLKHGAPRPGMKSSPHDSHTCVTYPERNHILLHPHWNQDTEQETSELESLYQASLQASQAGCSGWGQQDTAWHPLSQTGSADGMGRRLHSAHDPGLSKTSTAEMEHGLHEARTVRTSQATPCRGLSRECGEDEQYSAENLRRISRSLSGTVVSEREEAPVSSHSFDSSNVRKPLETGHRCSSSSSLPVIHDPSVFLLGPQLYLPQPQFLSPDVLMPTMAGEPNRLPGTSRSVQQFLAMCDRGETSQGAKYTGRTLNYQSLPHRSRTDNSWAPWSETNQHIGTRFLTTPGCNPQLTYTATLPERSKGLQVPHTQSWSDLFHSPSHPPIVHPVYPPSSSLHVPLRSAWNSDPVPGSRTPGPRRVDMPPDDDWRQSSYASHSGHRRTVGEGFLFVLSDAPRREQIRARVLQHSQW
Sequence of UniProt O00487 (O00487 whole entry): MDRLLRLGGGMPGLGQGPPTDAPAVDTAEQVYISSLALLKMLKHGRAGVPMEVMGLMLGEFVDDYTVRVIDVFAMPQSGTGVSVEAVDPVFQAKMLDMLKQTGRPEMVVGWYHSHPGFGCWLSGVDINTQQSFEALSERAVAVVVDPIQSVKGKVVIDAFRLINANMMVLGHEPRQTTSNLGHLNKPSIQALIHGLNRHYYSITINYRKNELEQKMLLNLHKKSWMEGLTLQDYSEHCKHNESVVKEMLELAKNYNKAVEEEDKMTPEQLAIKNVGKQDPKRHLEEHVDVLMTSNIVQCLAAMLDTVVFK
Sequence of USP46 (P62068 whole entry): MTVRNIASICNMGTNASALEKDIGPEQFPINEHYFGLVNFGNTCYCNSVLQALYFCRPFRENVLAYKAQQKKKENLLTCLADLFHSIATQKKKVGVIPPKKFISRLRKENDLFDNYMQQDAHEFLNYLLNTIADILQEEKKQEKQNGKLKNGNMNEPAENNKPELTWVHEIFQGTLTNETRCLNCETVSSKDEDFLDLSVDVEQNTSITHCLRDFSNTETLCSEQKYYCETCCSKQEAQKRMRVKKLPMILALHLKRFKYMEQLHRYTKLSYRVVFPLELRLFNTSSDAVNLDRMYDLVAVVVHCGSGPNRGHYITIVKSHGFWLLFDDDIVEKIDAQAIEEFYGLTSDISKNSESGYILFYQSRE

Cc1nc(-c2cccc(NC(=O)CCl)c2)cs1
inactive: USP42 0.339 | USP46 -0.382 | USP47 -0.123 | USP48 -0.43 | USP5 -0.284 | USP54 0.0451 | USP7 -0.163 | USP8 -0.282 | USP9X -0.362 | UniProt O00487 -0.0542
